Measured values taken from the supplement of paper PMC11634586.
Unmarked numbers belong to inactive results.

Each compound was assayed on NCI-H1688 (assay: inhibition of cell viability relative to untreated control (fraction); higher = stronger growth inhibition, active = 0.5 or more). Details: 30 µM; 24 h.
How it was run: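 Values are inhibition of cell viability expressed as a fraction, derived from viability normalised to untreated cells. NCI-H1688 small cell lung cancer cells in 96-well plates were exposed to a natural compound library (TargetMol) at 30 µM for 24 h at 37°C with 5% CO2, and Cell Counting Kit-8 absorbance at 450 nm was then read.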

SMILES	inhibition of cell viability
C[C@@H]1O[C@@H](O[C@H]2[C@H](Oc3cc(O)c4c(=O)cc(-c5ccc(O)cc5)oc4c3)O[C@H](CO)[C@@H](O)[C@@H]2O)[C@H](O)[C@H](O)[C@H]1O [Rhoifolin]	0.127
COc1ccccc1O [Guaiacol]	-0.0875
C[C@@H]1O[C@@H](Oc2c(-c3ccc(O)c(O)c3)oc3cc(O)cc(O)c3c2=O)[C@H](O)[C@H](O)[C@H]1O [Quercitrin]	0.325
O=C1O[C@H]([C@@H](O)CO)C(O)=C1O [L(+)-Ascorbic acid]	0.195
O=C1C[C@@H](c2ccc(O)cc2)Oc2cc(O)cc(O)c21 [Naringenin]	-0.726
CC(C)=CCC[C@](C)(O[C@@H]1O[C@H](CO[C@@H]2O[C@@H](CO)[C@H](O)[C@H]2O)[C@@H](O)[C@H](O)[C@H]1O)[C@H]1CC[C@]2(C)[C@@H]1[C@H](O)C[C@@H]1[C@@]3(C)CC[C@H](O[C@@H]4O[C@H](CO)[C@@H](O)[C@H](O)[C@H]4O[C@@H]4O[C@H](CO)[C@@H](O)[C@H](O)[C@H]4O)C(C)(C)[C@@H]3CC[C@]12C [Ginsenoside Rc]	-0.0382
O=c1cc(-c2ccc(O)c(O)c2)oc2cc(O)cc(O)c12 [Luteolin]	0.794 (active)
C=C(C)[C@H]1CC=C(C)CC1 [(R)-(+)-Limonene]	0.281
C[C@@H]1O[C@@H](O[C@@H]2[C@@H](O)[C@H](OCCc3ccc(O)c(O)c3)O[C@H](CO[C@@H]3O[C@H](CO)[C@@H](O)[C@H](O)[C@H]3O)[C@H]2OC(=O)/C=C/c2ccc(O)c(O)c2)[C@H](O)[C@H](O)[C@H]1O [Echinacoside]	0.128
